# Measured values from PubChem BioAssay (Tox21).
# Results filed as inconclusive are left out. Values without a mark were called inactive. Calls follow the shape of the dose curve; as a rule, active = well fitted cell-killing curve with a large enough effect in the repeat runs; inconclusive = weak or mixed curves; inactive = flat fitted curve, though single readings scatter.
# Experiment: qHTS RealTime-Glo MT Cell Viability Assay in HepG2 cells - 24 hour (AID 1224867); also: nearly all actives have a fitted effect of over 50% in size
# Settings: RealTime-Glo luminescence; series mostly up to 76.8 µM; activity change, negative = cytotoxicity: at the top concentration
# Source text: U.S. Tox21 Program National Center for Advancing Translational Sciences [NCATS] NIH Chemical Genomics Center [NCGC] U.S. Environmental Protection Agency [EPA] National Institutes of Environmental Health Sciences [NIEHS] National Toxicology Program [NTP] U.S. Food and Drug Administration [FDA] Tox21 Assay Overview: Measure of cell viability is critical in the cell-base assay. Analysis of cell viability is necessary for the characterization of cell responses to cytotoxic drugs and environmental stress. A RealTime-Glo MT Cell Viability Assay to monitor cell viability in real time of continues cell culture during 40 hours of compound treatment was used to screen Tox21 10K library compounds in HepG2 cells. The RealTime-Glo MT Cell Viability Assay is a nonlytic, homogeneous, bioluminescent method to measure cell viability in real time using a simple, plate-based method. The assay involves adding NanoLuc luciferase and a cell-permeant prosubstrate to cells in culture. Viable cells reduce the proprietary prosubstrate to generate a substrate for NanoLuc luciferase. This substrate diffuses from cells into the surrounding culture medium, where it is rapidly used by the NanoLuc Enzyme to produce a luminescent signal. The signal correlates with the number of viable cells, making the assay well suited for cytotoxicity studies.
# Tox21 Assay Protocol Summary: The mixture of HepG2 cell suspension and reagents were dispensed at 600cells/6 ul/well in 1536-well tissue culture treated black solid bottom plates using a Multidrop dispenser. After the assay plates were incubated at a 37 C/5% CO2 incubator for 5 hours, 23 nL of compounds dissolved in DMSO, positive and negative controls was transferred to the assay plate by a pintool work station. The plates were incubated at 37 C for 40 hours. The luminescence intensity were measured at 0h, 8h, 16h, 24h, 32h and 40h time points using ViewLux plate reader during compound treatment.
# % is scaled to controls: 0 for no effect and ±100 for the full control effect.
row,SMILES,"activity change, negative = cytotoxicity"
1,CC(C)C/C=C(\C=O)c1ccccc1,-2.79%
2,COc1ccc(C(=O)c2ccc(C)cc2)c(O)c1,-6.51%
3,Cc1ccc(S(=O)(=O)NC(=O)NC2CCCC2)cc1,4.27% [at 35.3 µM]
4,OCCc1ccncc1,1.27%
5,O=C(O)c1cccc(C(=O)O)c1C(=O)O,-1.06%
6,CCCCC(CC)COCCC#N (stereo not given),0.259%
7,C/C(=C(\CCO)SS/C(CCO)=C(\C)N(C=O)Cc1cnc(C)nc1N)N(C=O)Cc1cnc(C)nc1N,0.046% [at 35.3 µM]
8,CCOc1ccc(NC(C)=O)cc1N,2.07%
9,Cc1cc(C)c(C)c(O)c1,-3.51%
10,O=C(O)c1ccc2c(c1)nc(C(=O)NC1CCN(C3CC3)CC1)n2Cc1cc(-c2ccc(Cl)s2)on1,-0.892% [at 15.8 µM]
11,C=Cc1ccc(C=C)cc1,3.4%
12,O=[N+]([O-])c1ccccc1CCO,0.335%
13,Cc1nc2sccn2c(=O)c1CCN1CCC(=C(c2ccc(F)cc2)c2ccc(F)cc2)CC1,-17.2% [at 35.3 µM]
14,C=C(C)C(=O)OCCCCCCCCCCOC(=O)C(=C)C,-3.86%
15,CC(O)C(C)O (stereo not given),0.569%
16,Nc1ccc(F)cc1F,0.374%
17,Clc1ccccc1-c1nc(-c2ccncc2)no1,-3.05% [at 35.3 µM]
18,Cc1c(Nc2ncccc2C(=O)O)cccc1C(F)(F)F,1.23% [at 35.3 µM]
19,CCOc1ccccc1O,-5.66%
20,CCCCCCCCC(=O)OCC(C)OC(=O)CCCCCCCC (stereo not given),0.709%

row,SMILES,"activity change, negative = cytotoxicity"
1,c1ccc(-c2ccc(-c3ccccc3)cc2)cc1,1.53% [at 15.8 µM]
2,N#Cc1ccc(CC(=O)c2cccc(C(F)(F)F)c2)cc1,-15.6%
3,O=C(N[C@@H](Cc1ccccc1)[C@@H](O)C(=O)N1C[C@@H](O)[C@@H](O)C1)c1cc2cc(Cl)ccc2[nH]1,-9.03%
4,FC1(F)C(F)(F)C(F)(F)C2(F)C(F)(C1(F)F)C(F)(F)C(F)(F)C1(F)C(F)(F)C(F)(F)C(F)(F)C(F)(F)C12F (stereo not given),0.234%
5,CC(=O)c1ccc(Cl)c(Cl)c1Cl,1.55%
6,CCCCCCOC(=O)c1ccccc1,-3.93%
7,CCCCCCCCCC(C)C=O (stereo not given),3.09%
8,CC(C)(O)C(=O)O,0.279%
9,CCCN(C1CCN(C(=O)C2CCNCC2)CC1)[C@@H]1CCc2ccc(OC)cc2C1,-5.18%
10,CC(C)CC(C)(C)C,-0.784%
11,CCCCCCCCOCCCN,-10.8%
12,CC(Cc1ccccc1)(NC(=O)CN)c1ccccc1 (stereo not given),2.95% [at 35.3 µM]
13,CCCCCCCCCCCCCCCCCCCl,1.13% [at 6.97 µM]
14,CCCOC(C)=O,0.229%
15,CCn1nc(Cc2ccccc2)cc1C1CCN(C[C@H]2C[C@H](N(C)[C@@H](C(=O)O)C(C)C)C[C@@H]2c2cccc(F)c2)CC1,-7.68%
16,COc1ccnc2c1CCCCC2S(=O)c1nc2ccccc2[nH]1 (stereo not given),0.158% [at 35.3 µM]
17,CC(C)(C)N,-1.03%
18,COc1ccc(CN(CCN(C)C)c2ncccn2)cc1,0.121% [at 35.3 µM]
19,CCCCCCCCCCCCSCCOCCO,1.05% [at 35.3 µM]
20,CCCCCCC/C=C/C=O,0.394%
